Our source for the sensor-assay potency score (higher = more potent) values is the OligoGym collection.
Note: reference of the scale not given here.

The target of one test is SLIT1. Kind of test: pooled miR-30 sensor sort-seq; sequence = guide strand. The conditions noted are these: shRNA.
Take TTGACACTGAGCAACTTCTCAC: the sensor-assay potency score (higher = more potent) is -0.268. TAAGTTTTTTAAACATCCCAGT yielded a sensor-assay potency score (higher = more potent) of -1.01. On the same count and under the same terms, next, TTCAATCGCAGTTCTGCCGTGG: 0.209; TTGAGGATCTGCCACAGGCGGA: -1.35. TTGCTCACACAGCTCGCCCGAA displayed a sensor-assay potency score (higher = more potent) of -0.836.

The sequence TTCAATTTCTGACACCTTGTTG gave a sensor-assay potency score (higher = more potent) of -0.171. Regarding TGAAGGTAGACAGCTGTCCCGG, the sensor-assay potency score (higher = more potent) is -1.03. Consider TTGACATGGGTTCAGATCCGGA, for which the sensor-assay potency score (higher = more potent) was -1.04. Take TTCTTGCTCTTGATCTGCCCGA: the sensor-assay potency score (higher = more potent) is -0.859.

With TTGCAGGTCAGTGAACTGCAGG, the sensor-assay potency score (higher = more potent) was -1.32.

Regarding TTGCTTAAGGAACTGATCTTGT, the sensor-assay potency score (higher = more potent) was -0.323. Regarding TTGTGGATGCAGCTGATGCGGT, the sensor-assay potency score (higher = more potent) was -0.921.

Another test deals with SLITRK3. Described as above. As to conditions: shRNA.
TTGCAGTTGACAGTCAAGCCAA showed a sensor-assay potency score (higher = more potent) of -0.544. Consider TCTTTTTCCAGCAAGGTCCGGT, for which the sensor-assay potency score (higher = more potent) is -0.176. For TTATCCACAACATCCTTCCTCT, the sensor-assay potency score (higher = more potent) is 0.0957.

Consider TTGATGTGCAAATTACAGGTAC, for which the sensor-assay potency score (higher = more potent) was -0.245. Same read-out and setting: next, TTGCACATTTGGGTAACCGGGT: -0.695; AATGACATTGTAATCTGCCTGC: 0.274; TTAACTTCACAGTAGCATGGAT: -0.128. TTCATGTAGATATAGTCTCTTT gave a sensor-assay potency score (higher = more potent) of -0.676. As to TTTCTCGTAGGTCCTTTCCATG, the sensor-assay potency score (higher = more potent) is -1.36. In turn, TTCTCATTGAGGTCTATCTGGA yielded a sensor-assay potency score (higher = more potent) of -0.877. As to TTGAACTCAAAGTACAAGTAGT, the sensor-assay potency score (higher = more potent) was -0.338. For TAAAAAAGAACCTTTAACCTAT, the sensor-assay potency score (higher = more potent) came out at 0.15.

The target in another test is SLITRK5. The test is described as above. As to conditions: shRNA.
Sequence TAGTCAGAAATAAGTCTCCTTG had a sensor-assay potency score (higher = more potent) of -0.638.

TTGGATGAGTGACTTCAGCTGG displayed a sensor-assay potency score (higher = more potent) of 0.319.

Sequence TACATCTGAATAGTCAGGGCAC came in with a sensor-assay potency score (higher = more potent) of 0.215. On the same count and under the same terms, next, TACAGTGTGACACCTCTGCAAA: -1.11. TACAGCAAACGCTAGAGTCTGC showed a sensor-assay potency score (higher = more potent) of -0.49. Regarding TTATTCAAGAATAGCAGCTGGA, the sensor-assay potency score (higher = more potent) is -0.212. Consider TAATTGACAAACTCATTGGGAT, for which the sensor-assay potency score (higher = more potent) was found to be 0.191. On the same count and under the same terms, in the case of TTCCAGACTGAATCTCGCGGAT it was -0.818; in that of TCGCTCTGGTTCTTCTTCCTGC, -1.1.

As to AACATTGCTACCTAGATGCAAA, the sensor-assay potency score (higher = more potent) was -1.34. As to TAATACAGTGTGACACCTCTGC, the sensor-assay potency score (higher = more potent) worked out at 0.818.

Another test has as its target SLMAP. Described as above. The conditions noted are these: shRNA.
TAACTTTCCGTGTATTCTCTGT registered a sensor-assay potency score (higher = more potent) of -0.472. On to TTCACTGTCCTTCTCCTCCCGG, for which the sensor-assay potency score (higher = more potent) is -0.623. Consider TAATTCTCTTAATTCTTCCTGA, for which the sensor-assay potency score (higher = more potent) amounted to 0.412.
